Records with an inconclusive call do not appear. Active and inactive are the calls of the source. Calls come from the whole dose curve; as a rule, active = well fitted cell-killing curve with a large enough effect; inconclusive = small, poorly fitted or top-dose-only effect, or effect the other way; inactive = no such curve, though single readings can be large or run the other way.
% is set by controls: 0 for no effect and ±100 for the full control effect; potency is the fitted concentration of half-maximal effect.

In the assay the test system is SW626. Description: Confirmatory qHTS for gynecologic anti-cancer compounds from libraries of approved drugs and bioactive compounds. Note: nearly all actives have a fitted effect of over 55% in size. Particulars: gynecologic cancer cell panel viability, ATPlite luminescence, 48 h; series mostly up to 57.6 µM; activity change, negative = viability loss: at the top concentration. In a few lines:
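Cells (1,000/well) plated 16 h, then exposed 48 h at 37 °C to 11 concentrations (1:3) from 57.5 uM to 0.977 nM. Viability by ATPlite luminescence after 15 min; IC50 derived, with HEK 293T used for selectivity index.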
(In general: Quantitative high-throughput screening tests each substance at several concentrations.)
For `Cc1cnc(Nc2ccc(F)cc2Cl)nc1-c1c[nH]c(C(=O)NC(CO)c2cccc(Cl)c2)c1` (stereo not given), the “activity change, negative = viability loss” value was -11.9% (inactive).

Regarding `COC(C)(C)CCn1nc(Nc2c(C)cccc2C)c2cnc(Nc3ccc(OCCN4CCCC4)c(F)c3)nc21`, the Potency is 19.3 µM (active).

As for `Cc1ccc(C(=O)Nc2ccc(CN3CCN(C)CC3)c(C(F)(F)F)c2)cc1C#Cc1cnc2[nH]ncc2c1`, the Potency was 1.72 µM (active).

Turning to `Oc1cn2c(n1)Nc1ccc(Cl)c(Cl)c1C2`, the “activity change, negative = viability loss” value was 2.36% [at 19.5 µM] (inactive).

`CC1=C(CO)C(=O)O[C@@H]([C@@H](C)[C@H]2CC[C@H]3[C@@H]4C[C@H]5O[C@]56[C@@H](O)C=CC(=O)[C@]6(C)[C@H]4CC[C@]23C)C1`: the Potency was 5.3 µM (active).

As to `CCN1CCN(Cc2ccc(-c3cc4c(NC(C)c5ccccc5)ncnc4[nH]3)cc2)CC1` (stereo not given), the Potency was 27.3 µM (active).

As to `CN(Cc1cnc2nc(N)nc(N)c2n1)c1ccc(C(=O)N[C@@H](CCC(=O)O)C(=O)O)cc1`, the “activity change, negative = viability loss” value is 39.2% (inactive).

`O=C(O)c1ccc(Nc2ncc3c(n2)-c2ccc(Cl)cc2C(c2c(F)cccc2F)=NC3)cc1`: the “activity change, negative = viability loss” value was -24.9% (inactive).

Regarding `COc1cccc2c1C(=O)c1c(O)c3c(c(O)c1C2=O)C[C@@](O)(C(=O)CO)C[C@@H]3O[C@H]1C[C@H](N)[C@H](O[C@@H]2CCCCO2)[C@H](C)O1`, the Potency is 7.69 µM (active).

As for `COC(C(=O)N1Cc2[nH]nc(NC(=O)c3ccc(N4CCN(C)CC4)cc3)c2C1)c1ccccc1` (stereo not given), the “activity change, negative = viability loss” value is -19.9% (inactive).

For `OCCNC1CCCc2c1[nH]c1ccc(-c3ccccc3)cc21` (stereo not given), the Potency is 19.3 µM (active).

As for `Nc1ccc(-c2ccc3ncc4ccc(=O)n(-c5cccc(C(F)(F)F)c5)c4c3c2)cn1`, the Potency was 6.11 µM (active).

Take `O=c1[nH]c(=O)n([C@H]2C[C@H](O)[C@@H](CO)O2)cc1C(F)(F)F`: the “activity change, negative = viability loss” value is -9.33% (inactive).

Regarding `CCCS(=O)c1ccc2nc(NC(=O)OC)[nH]c2c1` (stereo not given), the “activity change, negative = viability loss” value is -17.9% (inactive).

As to `COc1cc(N2CCC(N)CC2)ccc1Nc1ncc(Cl)c(-c2c[nH]c3ccccc23)n1`, the Potency is 21.7 µM (active).

Turning to `Cc1nc(Nc2n[nH]c3c2CN(C(=O)NC(CN(C)C)c2ccccc2)C3(C)C)c2sccc2n1` (stereo not given), the “activity change, negative = viability loss” value is -17.1% (inactive).

Take `Cc1cc(C2CCCCC2)n(O)c(=O)c1`: the Potency is 8.86 µM (active).

Regarding `CCN(CC)CCCC(C)Nc1c2ccc(Cl)cc2nc2ccc(OC)cc12` (stereo not given), the Potency is 27.3 µM (active).

With `O=c1cc(CN2CCOCC2)occ1OCCCCCSc1ccnc2cc(C(F)(F)F)ccc12`, the “activity change, negative = viability loss” value is 0.329% (inactive).

On to `CC(C)n1nc(-c2cc3cc(O)ccc3[nH]2)c2c(N)ncnc21`, for which the Potency is 7.69 µM (active).

Regarding `C[C@@H](Oc1cc(-c2cnn(C3CCNCC3)c2)cnc1N)c1c(Cl)ccc(F)c1Cl`, the Potency is 21.7 µM (active).

Consider `CN1C2CCC1CC(OC(=O)[C@H](CO)c1ccccc1)C2` (stereo not given in full), for which the “activity change, negative = viability loss” value is -16.8% (inactive).

`CC(Oc1ccc2[nH]nc(/C=C/c3cnn(CCO)c3)c2c1)c1c(Cl)cncc1Cl` (stereo not given): the “activity change, negative = viability loss” value was 10.8% (inactive).

On to `Cc1[nH]c2ccccc2c1CCNCc1ccc(/C=C/C(=O)NO)cc1`, for which the Potency is 0.0968 µM (active).

Turning to `CCN(CC)CCCC(C)Nc1ccnc2cc(Cl)ccc12` (stereo not given), the “activity change, negative = viability loss” value is -5.13% [at 19.5 µM] (inactive).

Regarding `COCCOc1nc(-c2ccc(Cl)c(Cl)c2)n(-c2ccc(NC(=O)CCl)cc2)n1`, the Potency was 6.11 µM (active).

For the compound `C[C@@]1(C(=O)Nc2ccc(F)nc2)CCCN1c1nc(Nc2cc(C3CC3)[nH]n2)c2cccn2n1`, the “activity change, negative = viability loss” value is -16% (inactive).

As for `CC[C@@]1(O)C(=O)OCc2c1cc1n(c2=O)Cc2c-1nc1ccccc1c2/C=N/OC(C)(C)C`, the Potency is 0.217 µM (active).

Take `Cc1ccc(C(=O)Nc2ccc(Oc3cc4cnn(C)c4cc3-c3cn[nH]c3)c(F)c2)c(=O)n1-c1ccc(F)cc1`: the Potency is 4.32 µM (active).

For `Nc1nc(Cl)nc2c1ncn2C1OC(CO)C(O)C1F` (stereo not given), the “activity change, negative = viability loss” value was -18.5% (inactive).
